Experiment [1] in a line: CCTE_Harrill_HTTr_Viability_MCF7: CCTE's 6-hour Cell Viability Assessment for the High-Throughput Transcriptomics (HTTr) Platform, in MCF-7 cells cultured in DMEM + 10% fetal bovine serum, Harrill Lab (AID 2284010). In short, it runs like this: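 PI exclusion, high-content imaging; 8-pt dilution series, 6 h exposure; bidirectional fit vs DMSO (neg. ctrl/baseline); gain of signal = loss of membrane integrity.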

The nature of experiment [2]: CCTE_Harrill_HTTr_Apoptosis_MCF7: CCTE's 6-hour Apoptosis Assessment for the High-Throughput Transcriptomics (HTTr) Platform, in MCF-7 cells cultured in DMEM + 10% fetal bovine serum, Harrill Lab (AID 2284011). In short, it runs like this: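 Apoptosis in MCF-7 cells grown in DMEM with 10% fetal bovine serum was scored after a six hour exposure by high content imaging of caspase-3/7 activation (CellEvent Caspase 3/7 Green), with DMSO serving as negative control and baseline.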

Experiment [3] is described as follows: CCTE_Harrill_HTTr_CellCount_MCF7: CCTE's Cell Proliferation Assessment for the High-Throughput Transcriptomics (HTTr) Platform, Harrill Lab (AID 2284012; active = hit-call score of the fitted dose curve at least 0.9, where 1 is the maximum;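 also: count of Hoechst-stained nuclei per well by high-content imaging in MCF-7 cells; cells exposed to compound for six hours; intended direction is loss of nuclei count meaning fewer cells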). Summed up: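 Readout: Hoechst nuclear count by high-content imaging. MCF-7, 8-point dilution series, 6 h exposure. Bidirectional fit vs DMSO baseline.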
Experiment [4] concerns the target Estrogen receptor (Homo sapiens) (UniProt P03372). Nature of the experiment: CCTE_Deisenroth_AIME_384WELL_LUC_Active: CCTE's 384-well Estrogen Receptor Transactivation Assay with AIME metabolic competence (ERTA luciferase; metabolism positive), Deisenroth Lab (AID 2284030; active = hit-call score of the fitted dose curve at least 0.9, where 1 is the maximum). Summed up: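 Estrogenic luciferase signal in VM7Luc4E2 cells is measured at 24 hour, after chemicals have been preconditioned 2 hours with PB/BNF-induced rat hepatic S9 in alginate. Gain of signal is fitted relative to 17beta-estradiol, across 0.002 - 200 uM.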

A short description of experiment [5]: CCTE_Shafer_MEA_acute_burst_number: CCTE's Neural Acute Assay for Single-Electrode Bursts, Shafer Lab (AID 2284013). Summed up: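 Percent change in single-electrode burst number per well, from 40-min recordings taken before and after adding compound (0.03-40 uM) to primary rat cortical neurons on MEA plates at DIV 13 or 15, 37 C.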
Experiment [6] is described as follows: CCTE_Shafer_MEA_acute_burst_duration_mean: CCTE's Neural Acute Assay for Mean Burst Duration, Shafer Lab (AID 2284014).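 Also: hits are decreases in mean burst duration relative to DMSO controls.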 In short, it runs like this:
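Rat cortical cultures, DIV 13/15; 40 min baseline, then 40 min with compound (0.03-40 uM), 37 C. Spikes: 300-5000 Hz band-pass, 8x rms threshold. Read-out: % change in mean single-electrode burst duration, DMSO-referenced, loss direction.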

A short description of experiment [7]: CCTE_Shafer_MEA_acute_per_burst_spike_number_mean: CCTE's Neural Acute Assay for Average Number of Spikes Per Burst, Shafer Lab (AID 2284015).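 Also: hits are decreases in mean spikes per burst versus baseline.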 In short, it runs like this:
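We recorded spontaneous network firing of rat cortical neurons for 40 min before and 40 min during exposure to compound at 0.03-40 uM, at 37 C. Spikes were detected adaptively at 8x rms noise, and the change in average spikes per burst was fitted against DMSO.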

Experiment [8] is described as follows: CCTE_Shafer_MEA_acute_interburst_interval_mean: CCTE's Neural Acute Assay for Mean Interburst Interval, Shafer Lab (AID 2284016).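 Also: percent change of mean interburst interval versus each well's own pre-dose baseline; curves fitted for decrease in interburst interval relative to DMSO.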 In short, it runs like this:
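MEA recording of spontaneous network bursting in primary rat cortical cultures; mean interburst interval was compared before and after a 40-min compound exposure (0.03-40 uM) and expressed as percent change, relative to DMSO.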

The nature of experiment [9]: CCTE_Shafer_MEA_acute_burst_percentage_mean: CCTE's Neural Acute Assay for Percentage of Spikes in a Burst, Shafer Lab (AID 2284017).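 As to AC50: curve fitted for loss of signal so potency reflects decreased burst percentage.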 Summed up:
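Compounds were tested at 0.03-40 uM on primary rat cortical neuron networks grown over microelectrodes, with at least three wells per compound. Spontaneous firing was recorded for 40 min before and 40 min after dosing, and the change in burst percentage was computed per well.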

Experiment [10] in a line: CCTE_Shafer_MEA_acute_burst_percentage_std: CCTE's Neural Acute Assay for Standard Deviation of Burst Percentage, Shafer Lab (AID 2284018).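 Also: fitted in the negative direction so actives lower burst percentage SD.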 In short, it runs like this:
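Rat primary cortical neurons on 48-well MEAs, DIV 13 or 15, 37 C. 40-min baseline then 40-min recording with compound (0.03-40 uM); well-level SD of per-electrode burst spike percentage, expressed as percent change from baseline.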

A short description of experiment [11]: CCTE_Shafer_MEA_acute_per_network_burst_spike_number_mean: CCTE's Neural Acute Assay for Average Number of Spikes in a Network Burst, Shafer Lab (AID 2284019). Summed up: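 Rat cortical cultures, DIV 13/15; spike threshold 8x rms noise, 300-5000 Hz band-pass, 12.5 kHz sampling; wells need >/= 10 active electrodes. Compound 0.03-40 uM, 40 min, 37 C; % change vs own baseline, DMSO negative control.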

A short description of experiment [12]: CCTE_Shafer_MEA_acute_per_network_burst_spike_number_std: CCTE's Neural Acute Assay for Standard Deviation of Number of Spikes in a Network Burst, Shafer Lab (AID 2284020).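 Also: fitted for decrease in spike-number SD versus DMSO so actives lower it.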 In short, it runs like this: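 Rat cortical cultures, DIV 13/15, 37 C; 20-min stabilisation, 40-min baseline, compound 0.03-40 uM, 40-min re-record. Spikes detected at 8x rms noise (300-5000 Hz band-pass). Readout: % change from baseline in per-burst spike-number SD.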

Experiment [13] in a line: CCTE_Shafer_MEA_acute_per_network_burst_electrodes_number_mean: CCTE's Neural Acute Assay for Mean Number of Electrodes in a Network Burst, Shafer Lab (AID 2284021).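 Also: curves fitted for decreases only so hits reduce electrodes per burst.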 Summed up: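 Percent change from baseline in average electrode count per network burst, rat cortical cultures on 48-well MEAs; 40-min recordings each side of exposure, DIV 13 or 15; threshold 8x rms noise; DMSO as negative control.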

The nature of experiment [14]: CCTE_Shafer_MEA_acute_network_burst_percentage: CCTE's Neural Acute Assay for Percentage of Network Bursts, Shafer Lab (AID 2284022).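 Also: curves fitted for loss so actives lower network burst percentage.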 In short, it runs like this:
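On DIV 13 or 15, at least three wells of rat cortical neurons per compound are dosed at 0.03-40 uM. Spontaneous firing is detected at 8x rms noise for 40 min before and after dosing at 37 C. The percent change in network-burst spike share is reported.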

Experiment [15] in a line: CCTE_Shafer_MEA_acute_cross_correlation_area: CCTE's Neural Acute Assay for Area of Cross Correlation, Shafer Lab (AID 2284024).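 Also: area under pooled inter-electrode spike cross-correlation near zero lag as percent change from own baseline; curves fitted for loss of cross-correlation area so actives lower synchrony.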 Summed up:
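Extracellular recordings from cultured rat cortical neurons measure network synchrony as cross-correlation area; each well's post-compound value (0.03-40 uM, 40 min) is compared with its own 40 min baseline to give percent change.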

Experiment [16] can be described thus: CCTE_Shafer_MEA_acute_synchrony_index: CCTE's Neural Acute Assay for Synchrony, Shafer Lab (AID 2284027).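 Also: network synchrony index of spontaneous spiking in primary rat cortical neurons on MEAs; fitted for loss of signal so actives lower synchrony relative to DMSO.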 Summed up:
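Rat cortical cultures, DIV 13/15; spikes detected at 8x rms noise, 300-5000 Hz band-pass. Compound 0.03-40 uM, ≥3 wells; 40-min pre- and post-exposure recordings, 37 C. Readout: % change in synchrony index; loss-of-signal fit vs DMSO.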

Records with an inconclusive call do not appear. Activity calls are given as the source filed them. The calls were made as follows, unless noted: active = hit-call score of the fitted dose curve at least 0.9, where 1 is the maximum; inactive = score below 0.9.

The term AC50 denotes the concentration at which the activity in the assay is half-maximal.

Chain of Estrogen receptor (Homo sapiens) (P03372 whole entry, looked up): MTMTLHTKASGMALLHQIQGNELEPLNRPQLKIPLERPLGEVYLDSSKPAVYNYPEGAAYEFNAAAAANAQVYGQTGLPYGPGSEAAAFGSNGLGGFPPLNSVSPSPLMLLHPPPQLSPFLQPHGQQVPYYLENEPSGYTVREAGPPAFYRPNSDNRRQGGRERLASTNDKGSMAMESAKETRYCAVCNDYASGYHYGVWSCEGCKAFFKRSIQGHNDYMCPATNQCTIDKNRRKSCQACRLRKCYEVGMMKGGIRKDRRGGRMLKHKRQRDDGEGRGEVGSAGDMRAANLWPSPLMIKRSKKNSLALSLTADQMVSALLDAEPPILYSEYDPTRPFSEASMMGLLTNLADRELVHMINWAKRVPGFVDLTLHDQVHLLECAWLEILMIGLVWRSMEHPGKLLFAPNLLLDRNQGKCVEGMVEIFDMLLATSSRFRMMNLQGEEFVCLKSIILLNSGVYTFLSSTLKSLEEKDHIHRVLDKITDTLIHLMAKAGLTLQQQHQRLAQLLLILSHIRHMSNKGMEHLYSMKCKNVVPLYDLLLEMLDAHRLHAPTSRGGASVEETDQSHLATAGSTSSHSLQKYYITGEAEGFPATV

For the compound `Cc1cccc([N+](=O)[O-])c1C`, the result in experiment [1], in experiment [2], in experiment [3] and in experiment [4] was inactive.
In the case of `Clc1cc(Cl)c(Cl)cc1Cl`, the outcome in experiment [1], in experiment [2], in experiment [3], in experiment [5], in experiment [6] and in [7] was inactive. Further, the result in [8], in [9], in experiment [10], in [11], in experiment [12] and in experiment [13] was inactive. In addition, the compound was called inactive in experiment [14], in experiment [15], in experiment [16] and in experiment [4].
For the compound `COc1cc(S(=O)(=O)O)c(C)cc1N=Nc1c(O)ccc2cc(S(=O)(=O)O)ccc12`, the outcome in [1], in [2] and in [3] was inactive.
On to `CN[C@H]1CC[C@@H](c2ccc(Cl)c(Cl)c2)c2ccc(S(N)(=O)=O)cc21`, for which the result in [1], in experiment [2], in experiment [3], in experiment [5], in experiment [6] and in [8] was inactive. The compound was classed as inactive in [10], in experiment [11] and in experiment [15]. Further, the AC50 in experiment [7] was 20 µM (active); in experiment [9] it was 31.6 µM (active); in experiment [12] it was 20 µM (active); in experiment [13] it was 29.9 µM (active); in experiment [14] it was 31 µM (active); in [16], 32 µM (active).
For `COc1ccc2c(c1)c(CC(=O)O)c(C)n2C(=O)c1ccc(Cl)cc1`, the outcome in experiment [1], in experiment [2], in [3], in [5], in experiment [6] and in [7] was inactive. Besides, the compound was called inactive in experiment [8], in experiment [9], in [10], in [11], in experiment [12] and in experiment [13]. Moreover, the compound was classed as inactive in [14], in experiment [15] and in experiment [16].
On to `C=CCc1ccc(O)c(OC)c1`, for which the result in [1], in [2], in experiment [3], in [5], in experiment [6] and in experiment [7] was inactive. Besides, the compound was classed as inactive in [8], in experiment [9], in experiment [10], in experiment [11], in experiment [12] and in experiment [13]. Besides, the compound was called inactive in [15] and in experiment [4]. The AC50 is 31.1 µM (active) in [14] and 20 µM (active) in experiment [16].
Take `CCCCC(CC)COC(=O)CC(C(=O)OCC(CC)CCCC)S(=O)(=O)O` (stereo unspecified): the outcome in experiment [1], in experiment [2] and in experiment [3] was inactive.
In the case of `CCOC(=O)CCC(=O)OCC`, the result in experiment [1], in experiment [2] and in experiment [3] was inactive.
With `CCCCCCCCCCO`, the outcome in experiment [1], in experiment [2], in experiment [3], in experiment [5], in experiment [6] and in [7] was inactive. Further, the outcome in experiment [8], in [10], in experiment [11], in [12], in [13] and in experiment [14] was inactive. Besides, the compound was called inactive in experiment [15] and in experiment [4]. Also, the AC50 in experiment [9] is 10.3 µM (active); in experiment [16], 20 µM (active).
With `Cc1cccc(C)c1O`, the result in experiment [1], in experiment [2], in experiment [3] and in experiment [4] was inactive.
Take `CCCc1cc(=O)[nH]c(=S)[nH]1`: the result in experiment [1], in [2], in experiment [3], in experiment [5], in experiment [6] and in experiment [7] was inactive. The compound was called inactive in experiment [8], in [9], in experiment [10], in [11], in experiment [12] and in experiment [13]. For the same compound, the compound was classed as inactive in [14], in experiment [15], in experiment [16] and in [4].
For the compound `NCC1(Cc2noc(=O)[nH]2)CCCCC1`, the outcome in experiment [1], in [2], in experiment [3], in [5], in experiment [6] and in [7] was inactive. Moreover, the compound was called inactive in experiment [8], in [9], in experiment [10], in experiment [11], in [12] and in experiment [13]. In addition, the outcome in experiment [14], in experiment [15] and in [16] was inactive.

Source of the values: PubChem BioAssay (EPA / NIEHS).
